The campaign covered roughly 68,000 compounds. About 2,700 (4%) showed an effect of 50% or more. The entries come from a sample that favours strong results as a whole.

This note sets out measurements from ChEMBL document CHEMBL4513216, “Probing the Open Global Health Chemical Diversity Library for Multistage-Active Starting Points for Next-Generation Antimalarials” (ACS Infect Dis, 2020).

The experiment concerns Plasmodium berghei. The experiment is described as follows: Screen against P. berghei liver stage (PbLuc), transformed with Luciferase, at 2uM. The format is functional, HepG2. Conditions: tested at 2 uM.
For `CCN(CCC(F)(F)F)S(=O)(=O)c1cccc(F)c1C#N`, the INHIBITION is -46.3%.
Next, `Cc1ccc([C@]2(O)CC[C@H]3CN(Cc4cccc(Cl)c4Cl)C[C@H]32)nc1`: 45.82%.
Next, `NC(=O)c1ccc(CN2CCCC(N3CCCCCC3)C2)cc1` (stereo not drawn): 9.8%.
In the case of `Cc1cccc(CN2C(=O)C[C@H]3[C@@H]2CCN3Cc2nccs2)n1` it was 31.5%; in that of `COCCN1CCC(C(=O)c2cc(F)ccc2F)CC1`, -11.34%.
As to `CSc1ccc(CNc2ccccc2CN2CCC(O)CC2)cc1`, the INHIBITION is reported as 50.03%.
In the case of `O=C(CCc1ccc2c(c1)OCO2)N1CCCC(n2cccn2)C1` (stereo not drawn) it was -29.38%; in that of `O=C(c1[nH]nc2c1CCCC2)N1CCC(OCCN2CCCCC2)C1` (stereo not drawn), 8.14%.
Next, `Cc1ccc(CN2CCNC(C(=O)NC3CC3)C2)cc1C` (stereo not drawn): 2.6%.
Next, `Cc1nccc(C2CCCCN2Cc2ccc(F)cc2)n1` (stereo not drawn): -10.12%.
For the molecule `COCCNc1nc(NCCc2ccccc2)nc2nccnc12`, the INHIBITION was -20.55%.
Next, `CC1CCN(c2nc3cn(Cc4cccc(F)c4)c(=O)c-3c[nH]2)CC1`: 12.59%; `Cc1cc(C(=O)NC2CCCCNC2=O)c(=O)[nH]c1C` (stereo not drawn): 52.08%.
In the case of `CC(=O)NC[C@H]1C[C@@H]2CCN1C[C@@H]2c1cc(-c2cccs2)nn1C` it was 35.89%; in that of `CC(C)c1ncc(CN2CCCC(CO)C2)cn1` (stereo not drawn), 1.42%.
Next, `c1ccc(CN2CCOCC3(CCN(C4CCOCC4)C3)C2)cc1` (stereo not drawn): -28.17%; `O=C(CCc1ccc(F)cc1)NS(=O)(=O)c1ccc2c(c1)OCCO2`: -15.92%.
Turning to `CCc1c(C)[nH]c(C(C)(C)N)nc1=O`, the INHIBITION is listed as -33.81%.
For `CN(C)S(=O)(=O)NC1CCCc2c1cnn2-c1ccc(C(C)(C)C)cc1` (stereo not drawn), the INHIBITION came out at 75.11%.
Consider `COc1cc(C(=O)O)ccc1OCC(=O)NCCc1ccccc1`, for which the INHIBITION is reported as 10.1%.
Next, `Cc1noc(C)c1-c1cc(CC2CCN(C(=O)c3cc[nH]n3)C2)ncn1` (stereo not drawn): -15.34%; `Cc1cnn(CCCNC(=O)NC(C)C(=O)Nc2ccccc2)c1` (stereo not drawn): -17.39%.
In the case of `COc1ccc(OCCN2CCC(N3CCNC3=O)CC2)cc1` it was 81.79%; in that of `CCc1nsc(NC2CCCn3nc(COC)nc32)n1` (stereo not drawn), -11.71%; in that of `CC(C)(C)C(=O)N1CCC(n2nc(-c3ccco3)ccc2=O)CC1`, 17.8%.
Next, `Cc1cc(C(=O)N2CC[C@@H](O)[C@@H]2Cc2ccccc2)no1`: 19.42%; `Cc1nc(C(=O)N(C)[C@@H]2CCC[C@@H](Oc3ccccc3)[C@@H]2O)co1`: 9.47%.
`O=C(NCCN1CCOCC1)c1ccc(-c2ccc(F)cc2)nc1O`: the INHIBITION is listed as 58.75%.
Next, `COc1cc(NC(=O)c2ccc(CN3CC[C@H](O)C3)cc2)cc(OC)c1`: 20.71%; `Cc1nccn1CCN(C)c1nc(-c2ccc(Cl)cc2)nc2c1CNC2`: 19.59%.
In the case of `COc1ccc(CC(=O)NCCCc2nnc3nc(C)cc(C)n23)cc1`, the INHIBITION is on record as 0.54%.
As to `Cc1cc(N2CCCC2(C)c2nc(C)cc(C(=O)N(C)C)n2)ncn1` (stereo not drawn), the INHIBITION turned out to be -27.61%.
In the case of `CCC(=O)NC(C)c1ccccc1C` (stereo not drawn) it was -6.19%.
In the case of `COC1CCN(C(=O)CCc2c(C)nc3ccnn3c2C)CC1` it was -3.38%.
In the case of `COc1c(CNC2CCCOc3ccccc32)c(C)nn1C` (stereo not drawn) it was -18.88%; in that of `c1cc(-c2nnn3c2COC(CNCC2CCOCC2)C3)ccn1` (stereo not drawn), 86.79%; in that of `COc1ccc(NC(=O)C2CC(=O)n3cnnc3S2)cc1` (stereo not drawn), 6.05%.
For `CCc1nc(-c2noc3ccc(C(=O)N(C)CCOC)cc23)co1`, the INHIBITION stood at 63.23%.
In the case of `Cc1cc(C(=O)NCC2OCCc3cn(CC4CC4)nc32)c(C)[nH]1` (stereo not drawn) it was -28.58%; in that of `Cc1nc(C)c(CN2CCOC(Cc3ccccc3Cl)C2)nc1C` (stereo not drawn), 63.37%.
Next, `CCN(C)C(=O)[C@H]1C[C@@](CC(C)C)(C(=O)OC)N(C)[C@H]1c1cccnc1`: 59.03%; `CCn1cc(NC(=O)Nc2ccc3c(c2)OCCO3)cn1`: -27.62%; `Cc1csc(N(C)C(=O)C2CC(=O)N(c3ccccc3Cl)C2)n1` (stereo not drawn): -29.95%.
Next, `COc1ccc(-n2cc3nc(N4CCCC4)[nH]cc-3c2=O)cc1Cl`: 26.03%; `CC(c1ccc(S(N)(=O)=O)cc1)N(C)C(=O)c1ccccc1I` (stereo not drawn): -28.49%; `Cc1nccn1-c1cccc(N2CCC(OCC3CCCCO3)CC2)n1` (stereo not drawn): -16.7%.
`Cc1ccc([C@@H]2CN(C(=O)c3cc(C)no3)C[C@H]2NC(=O)C2CC2)cc1`: the INHIBITION is listed as 0.94%.
Next, `CC(C)C[C@@H](CO)n1cc(-c2cncnc2)nn1`: 26.99%.
As for `COc1ccc(C)c2c1N(C(=O)c1ccc3nnc(C)n3c1)CCC2`, the INHIBITION turned out to be 61.06%.
Next, `CSc1ncccc1C(=O)NCCC(O)c1ccco1` (stereo not drawn): 14.45%; `CC(C)(C)n1ncc(NCC(O)c2ccccc2C(F)(F)F)c(Cl)c1=O` (stereo not drawn): 6.26%.
Next, `CN(C)c1cc2c(nn1)CCN(C(=O)c1cc3c(s1)CCC3)C2`: -7.96%; `Cc1ccc(O)c(C(=O)N2CCOCC2c2c(C)n[nH]c2C)c1` (stereo not drawn): 24.02%.
